Data reported in PubChem BioAssay (NCATS).
Records with an inconclusive call do not appear. Calls of active or inactive are those of the source. Unless noted, calls come from the whole dose curve; as a rule, active = well fitted curve in the direction sought with a large enough effect; inconclusive = small, poorly fitted or top-dose-only effect, or another doubt; inactive = no such curve, though single readings can be large; an effect the other way counts as inactive or inconclusive.

Assays:
[1] = target: Cytochrome P450 1A2 (Homo sapiens) (UniProt P05177); experiment: p450-cyp1a2 (AID 410; calls by dose curve; note: potency is the fitted concentration of half-maximal effect)
Method in brief: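 20nM CYP1A2 with 100uM Luciferin-ME (at Km) in 100mM KPO4; compound preincubated 10 min, NADPH regeneration added, 60 min at room temperature. Luciferin quantified by luminescence after detection reagent; normalized to 57 uM furafylline.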

[2] = NFAT Signaling Pathway (AID 444; active = well fitted curve in either direction with a large enough effect, not every such curve was filed as active;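 note: carbachol stimulus at about its EC50 of 1 µM final; % is set by controls: 0 for no effect and ±100 for the full control effect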); details: Jurkat NFAT-bla M1, carbachol, beta-lactamase ratio, 5 h; at 38 µM (top of the series)
Method in brief: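 Jurkat cells carrying an NFAT-driven β-lactamase reporter and co-transfected muscarinic M1 receptor were treated with compound plus carbachol (1 uM final, an EC50 level) for 5 h at 37 °C. CCF4 loading followed for 1 h at RT; 460/530 nm ratio gave %activity.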

[3] = target: Glucocorticoid receptor (Homo sapiens) (UniProt P04150); experiment: GR-GFP Redistribution (AID 450;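 active = compounds whose dose series gives a full or clear partial fitted curve of increased nuclear translocation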; note: potency is the fitted concentration of half-maximal effect); details: U2OS GR-GFP nuclear translocation, laser cytometry, 2 h
[4] = target: Glucocorticoid receptor (Homo sapiens) (UniProt P04150); experiment: GR-EFC Redistribution (AID 451; calls by dose curve; note: potency is the fitted concentration of half-maximal effect); details: CHO-K1 GR-EFC translocation, beta-gal luminescence, 2 h
Method in brief: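 CHO-K1 cells stably expressing nuclear-localized β-gal enzyme acceptor and GR fused C-terminally to the enzyme donor fragment; ligand-driven nuclear translocation restores β-gal by complementation. Compounds titrated up to 46 uM final, 2 h at 37 °C; luminescence read.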

[5] = target: Mitogen-activated protein kinase 10 (Mus musculus) (UniProt Q61831); experiment: JNK3 AlphaScreen Assay (AID 530; active = well fitted curve in either direction with a large enough effect, not every such curve was filed as active;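 note: kinase came from lysate of stimulated human HepG2 cells; signal reports phosphorylation of biotinylated GST-cJun 1-79 at Ser73 with 10 µM ATP; % is set by controls: 0 for no effect and ±100 for the full control effect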)
Method in brief: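 Inhibitors reduce antibody binding to phosphorylated biotin-cJun, lowering AlphaScreen luminescence. Lysates from HepG2 cells pre-activated by IL-1beta plus TNF-alpha supplied JNK3; compounds were titrated.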

[6] = target: 3',5'-cyclic-AMP phosphodiesterase 4B (Homo sapiens) (UniProt Q07343); experiment: qHTS Assay for Inhibitors of PDE-IV (AID 607; active = well fitted activation curve with a large enough effect in the main read-out, with a control signal flat, not every such curve was filed as active; note: % of control where 0% means no effect)
Method in brief: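 The readout is membrane depolarisation from a cAMP-sensing CNG channel, detected with a potential dye at ex 535/em 590. Cells were HEK293-derived (endogenous PDE-IV) at 1000 cells/well, titrated up to 22.9 uM final.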

[7] = target: Guanine nucleotide-binding protein G(i) subunit alpha-1 (Homo sapiens) (UniProt P63096); experiment: qHTS Assay for Inhibitors of RGS12 GoLoco Motif Activity (Green Fluorophore) (AID 879);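 note: 0% = labeled peptide with Gαi1 and full inhibition = labeled peptide alone without protein; negative values mean loss of peptide binding seen as reduced polarization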
Method in brief: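 Fluorescence polarization assay: 50 nM Gαi1 with 10 nM FITC-labeled RGS12 GoLoco peptide in 10 mM Tris pH 7.5, 150 mM NaCl, 0.1 mM GDP, 0.05% NP40, 10 min at room temperature with compound.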

[8] = target: Cytochrome P450 3A4 (Homo sapiens) (UniProt P08684); experiment: qHTS Assay for Inhibitors and Substrates of Cytochrome P450 3A4 (AID 884); note: % is set by controls: 0 for no effect and ±100 for the full control effect; nearly all actives have a fitted effect of over 50% in size
Method in brief: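 20 nM human CYP3A4 with 25 uM Luciferin-PPXE (at KM) in 200 mM KPO4, preincubated 10 min with compound; NADPH regeneration started a 60 min RT reaction. Luciferin detected by luminescence, normalized to 57 uM ketoconazole as full inhibition.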

[9] = target: Cytochrome P450 3A4 (Homo sapiens) (UniProt P08684); experiment: qHTS Assay for Activators of Cytochrome P450 3A4 (AID 885); note: potency is the fitted concentration of half-maximal effect; nearly all actives have a fitted effect of over 65% in size
Method in brief: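 Steps: enzyme/substrate mix dispensed; compound added, 10 min RT; NADPH regeneration solution added, 60 min RT; luciferin detection buffer stops reaction; 20 min later luminescence measured.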

[10] = qHTS Assay for Identification of Small Molecule Antagonists for NFkB Signaling Pathway (AID 895; active = well fitted inhibition curve with a large enough effect in the signal ratio, with a control signal flat, not every such curve was filed as active; the % refers to the signal ratio; note: % is set by controls: 0 for no effect and ±100 for the full control effect)
Method in brief: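 NFkB-bla ME-180 cervical carcinoma cells with beta-lactamase reporter under NFkB response element; compounds added, then TNF alpha at 10 pM final (EC50), 5 h at 37 C. LiveBLAzer substrate 2 h, room temperature; emission 460/530 nm at 405 nm excitation.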

[11] = target: Cytochrome P450 2C19 (Homo sapiens) (UniProt P33261); experiment: qHTS Assay for Inhibitors and Substrates of Cytochrome P450 2C19 (AID 899); note: potency is the fitted concentration of half-maximal effect; nearly all actives have a fitted effect of over 60% in size
Method in brief: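 Human CYP2C19 (5nM) with Luciferin-H EGE at 10uM (its KM) in 50mM KPO4 was preincubated with compound for 10 min at 37C. NADPH regeneration started a 60 min 37C reaction. Luciferin was read by luminescence, normalized to 57uM ketoconazole.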

[12] = qHTS Assay for Identification of Small Molecule Agonists for Thrombopoietin (TPO) Signaling Pathway (AID 917); note: % is set by controls: 0 for no effect and ±100 for the full control effect
Method in brief: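 Reporter: GpIIb promoter–luciferase in murine Ba/F3 expressing human TPO receptor. Pre-starved of IL-3 overnight; compounds with 26 pM TPO, 24 hrs, 37 C/5% CO2; luminescence read.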

[13] = target: Muscarinic acetylcholine receptor M1 (Rattus norvegicus) (UniProt P08482); experiment: qHTS Assay for Antagonists of Acetylcholine Muscarinic M1 Receptor: Kinetic Measurement of Intracellular Calcium Response (AID 943); note: nearly all actives have a fitted effect of over 75% in size
Method in brief: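 CHO cells expressing rat M1 receptor, Fluo-4 loaded, preincubated 10 min with compound, then stimulated with EC80 carbachol (100 nM final). Kinetic calcium fluorescence over 4 min; response taken as peak over basal signal.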

[14] = target: Muscarinic acetylcholine receptor M1 (Rattus norvegicus) (UniProt P08482); experiment: qHTS Assay for Antagonists of Acetylcholine Muscarinic M1 Receptor: Measurement of IP-One Response (AID 944); note: nearly all actives have a fitted effect of over 75% in size
Method in brief: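 CHO cells stably expressing rat M1, pretreated 10 min with compound, then stimulated 30 min with carbachol at EC80 (200 nM) in LiCl-containing buffer pH 7.4; IP1 accumulation read by HTRF competition (665/620 nm).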

[15] = target: Alpha-galactosidase (Coffea arabica) (UniProt Q42656); experiment: Counterscreen for Glucocerebrosidase Inhibitors: qHTS Assay for Coffee Bean alpha-Galactosidase at pH 4.5 (AID 957);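 note: plate controls were enzyme alone for no effect and no enzyme for full effect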
Method in brief: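 Coffee bean enzyme (2 nM) with 80 uM 4-methylumbelliferyl alpha-D-galactopyranoside in 50 mM citric acid, 0.005% Tween-20, pH 4.5, 20 min at room temperature; compounds 0.7 nM–77 uM. Stopped at pH 10, fluorescence 365/440 nm; AC50 from Hill fits.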

[16] = target: Pyruvate kinase (Leishmania mexicana) (UniProt Q27686); experiment: qHTS Validation Assay for Activators of Leishmania Mexicana Pyruvate Kinase (AID 959)
Method in brief: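 An endpoint luciferase assay: 0.2 nM LmPYK E451W turns over 0.5 mM PEP with 0.1 mM ADP for 1 h at room temperature, pH 7.2, before PKLight addition. Values are normalized to DMSO-only wells.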

[17] = target: Alpha-galactosidase A (Homo sapiens) (UniProt P06280); experiment: Counterscreen for Glucocerebrosidase Inhibitors: qHTS Assay for Human alpha-Galactosidase at pH 4.5 (AID 992); note: 0% is about no effect
Method in brief: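 Concentration-response curves (0.7 nM to 77 uM final) were modeled with the Hill equation to give AC50. Reactions: 2 nM enzyme, 80 uM fluorogenic alpha-galactoside, pH 4.5 citric acid buffer, 20 min, room temperature.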

[18] = target: Alpha-galactosidase (Coffea arabica) (UniProt Q42656); experiment: Counterscreen for Glucocerebrosidase Inhibitors: qHTS Assay for Coffee Bean alpha-Galactosidase at pH 5.9 (AID 998);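 note: plate controls were uninhibited enzyme for no effect and no-enzyme basal signal for full effect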
Method in brief: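 Green coffee bean enzyme (2 nM final) was incubated with compounds (0.7 nM–77 uM) and 4-methylumbelliferyl alpha-D-galactopyranoside (80 uM) in citrate buffer pH 5.9, 20 min at room temperature. High-pH stop; fluorescence 365/440 nm; AC50 from Hill fits.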

[19] = Validation of Assay for Modulators of Lamin A Splicing (AID 1459; active = well fitted curve in the direction sought with a large enough effect in the signal ratio; the % refers to the signal ratio;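 note: cells exposed to compound for two days before reading; 0% is about no effect; ratio rise marks activators and ratio drop marks inhibitors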)
Method in brief: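 Splicing correction read as GFP (500-530 nm) over DsRed2 (575-640 nm) object intensity after 48 h compound exposure of reporter HeLa S3 clones (600 cells/well, 2% FBS medium); ancitabine and cycloheximide titrations, 0.5% DMSO as vehicle.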

[20] = target: DNA repair nuclease/redox regulator APEX1 (Homo sapiens) (UniProt P27695); experiment: qHTS Validation Assay for Inhibitors of the Human Apurinic/apyrimidinic Endonuclease 1 (APE1) (AID 1705)
Method in brief: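 Activity read as rising fluorescence (598 nm emission, 525 nm excitation) from incision of a TAMRA/BHQ-2 duplex carrying a THF abasic site (50 nM). Compound and enzyme sat 15 min at RT before substrate start; signal change between first and third 60-s reads.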

[21] = Counterscreen for APE1 Inhibitors: Fluorescent Dye Displacement Validation Assay (AID 1707);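 note: plate controls were ThO with dsDNA and no compound for no effect and ThO without dsDNA for full effect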
Method in brief: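 Assay buffer: Tris-HCl pH7.5 with 50mM NaCl, 2 mM MgCl2, 0.01% Tween-20. Dye 250 nM, duplex 50 nM final. Readout: decrease in ThO endpoint fluorescence, 480 nm excitation, 540 nm emission.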

Chain of Alpha-galactosidase (Coffea arabica) (Q42656 whole entry, looked up): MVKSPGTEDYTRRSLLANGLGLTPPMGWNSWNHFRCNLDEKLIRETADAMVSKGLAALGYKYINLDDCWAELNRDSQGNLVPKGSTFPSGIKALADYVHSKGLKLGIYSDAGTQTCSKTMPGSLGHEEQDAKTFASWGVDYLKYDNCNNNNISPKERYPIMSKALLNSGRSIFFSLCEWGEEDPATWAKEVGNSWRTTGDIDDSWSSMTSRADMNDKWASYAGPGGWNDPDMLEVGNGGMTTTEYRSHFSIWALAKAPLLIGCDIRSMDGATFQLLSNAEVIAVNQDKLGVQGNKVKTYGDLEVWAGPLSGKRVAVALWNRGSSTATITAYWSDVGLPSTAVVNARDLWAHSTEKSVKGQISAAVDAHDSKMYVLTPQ
Chain of Cytochrome P450 3A4 (Homo sapiens) (P08684 whole entry, looked up): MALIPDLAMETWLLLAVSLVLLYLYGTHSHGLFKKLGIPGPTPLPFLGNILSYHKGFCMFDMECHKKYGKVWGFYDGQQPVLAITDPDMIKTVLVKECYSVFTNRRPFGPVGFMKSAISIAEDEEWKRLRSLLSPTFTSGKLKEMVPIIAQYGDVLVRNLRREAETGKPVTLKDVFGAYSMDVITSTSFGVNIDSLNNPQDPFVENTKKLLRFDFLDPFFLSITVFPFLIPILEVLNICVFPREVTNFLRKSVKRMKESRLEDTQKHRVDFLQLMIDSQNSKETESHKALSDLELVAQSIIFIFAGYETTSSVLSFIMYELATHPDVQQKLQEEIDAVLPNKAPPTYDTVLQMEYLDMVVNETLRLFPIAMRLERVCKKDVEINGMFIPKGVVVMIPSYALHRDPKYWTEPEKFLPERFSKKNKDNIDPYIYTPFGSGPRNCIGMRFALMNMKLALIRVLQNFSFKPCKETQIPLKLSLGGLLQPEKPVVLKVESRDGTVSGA
Chain of Glucocorticoid receptor (Homo sapiens) (P04150 whole entry, looked up, the tested form may be a part): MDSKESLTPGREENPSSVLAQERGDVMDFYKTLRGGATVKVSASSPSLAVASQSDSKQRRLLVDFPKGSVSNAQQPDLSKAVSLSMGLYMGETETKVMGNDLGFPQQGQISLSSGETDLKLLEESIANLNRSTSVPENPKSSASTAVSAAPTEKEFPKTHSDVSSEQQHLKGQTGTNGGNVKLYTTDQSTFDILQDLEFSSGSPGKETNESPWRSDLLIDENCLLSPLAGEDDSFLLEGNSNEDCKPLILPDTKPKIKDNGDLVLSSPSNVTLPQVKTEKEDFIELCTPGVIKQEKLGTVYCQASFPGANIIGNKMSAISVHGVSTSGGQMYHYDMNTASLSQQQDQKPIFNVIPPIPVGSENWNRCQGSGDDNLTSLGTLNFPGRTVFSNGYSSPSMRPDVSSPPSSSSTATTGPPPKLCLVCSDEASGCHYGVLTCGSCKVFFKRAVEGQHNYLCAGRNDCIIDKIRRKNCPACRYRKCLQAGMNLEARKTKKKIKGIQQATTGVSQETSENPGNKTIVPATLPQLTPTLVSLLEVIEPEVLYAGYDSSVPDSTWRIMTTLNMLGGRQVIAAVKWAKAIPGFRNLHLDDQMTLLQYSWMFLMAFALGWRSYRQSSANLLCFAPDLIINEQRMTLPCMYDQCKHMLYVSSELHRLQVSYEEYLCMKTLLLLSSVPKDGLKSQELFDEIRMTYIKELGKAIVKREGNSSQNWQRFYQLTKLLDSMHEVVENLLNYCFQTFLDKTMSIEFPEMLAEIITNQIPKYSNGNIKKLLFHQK
Chain of Muscarinic acetylcholine receptor M1 (Rattus norvegicus) (P08482 whole entry, looked up): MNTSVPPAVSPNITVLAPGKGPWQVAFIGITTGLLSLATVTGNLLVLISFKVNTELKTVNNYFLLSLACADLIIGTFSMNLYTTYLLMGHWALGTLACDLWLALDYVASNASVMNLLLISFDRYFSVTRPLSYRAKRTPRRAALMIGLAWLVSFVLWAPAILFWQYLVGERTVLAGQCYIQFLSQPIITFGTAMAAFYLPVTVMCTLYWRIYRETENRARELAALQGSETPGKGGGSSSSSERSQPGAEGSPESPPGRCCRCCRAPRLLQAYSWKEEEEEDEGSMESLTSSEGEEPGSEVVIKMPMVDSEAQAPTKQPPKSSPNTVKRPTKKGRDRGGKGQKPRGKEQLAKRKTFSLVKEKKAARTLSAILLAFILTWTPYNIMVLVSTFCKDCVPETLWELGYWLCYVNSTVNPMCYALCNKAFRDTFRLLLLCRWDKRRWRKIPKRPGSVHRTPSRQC
Chain of DNA repair nuclease/redox regulator APEX1 (Homo sapiens) (P27695 whole entry, looked up): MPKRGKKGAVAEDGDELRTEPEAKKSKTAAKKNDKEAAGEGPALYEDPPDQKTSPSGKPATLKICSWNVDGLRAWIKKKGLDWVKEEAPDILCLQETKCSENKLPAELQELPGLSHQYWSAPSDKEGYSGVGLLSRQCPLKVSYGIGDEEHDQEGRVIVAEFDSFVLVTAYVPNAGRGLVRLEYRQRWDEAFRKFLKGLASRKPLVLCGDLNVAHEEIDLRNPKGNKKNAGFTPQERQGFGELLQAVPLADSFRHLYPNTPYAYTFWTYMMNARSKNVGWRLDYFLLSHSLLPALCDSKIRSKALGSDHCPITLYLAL
Chain of 3',5'-cyclic-AMP phosphodiesterase 4B (Homo sapiens) (Q07343 whole entry, looked up): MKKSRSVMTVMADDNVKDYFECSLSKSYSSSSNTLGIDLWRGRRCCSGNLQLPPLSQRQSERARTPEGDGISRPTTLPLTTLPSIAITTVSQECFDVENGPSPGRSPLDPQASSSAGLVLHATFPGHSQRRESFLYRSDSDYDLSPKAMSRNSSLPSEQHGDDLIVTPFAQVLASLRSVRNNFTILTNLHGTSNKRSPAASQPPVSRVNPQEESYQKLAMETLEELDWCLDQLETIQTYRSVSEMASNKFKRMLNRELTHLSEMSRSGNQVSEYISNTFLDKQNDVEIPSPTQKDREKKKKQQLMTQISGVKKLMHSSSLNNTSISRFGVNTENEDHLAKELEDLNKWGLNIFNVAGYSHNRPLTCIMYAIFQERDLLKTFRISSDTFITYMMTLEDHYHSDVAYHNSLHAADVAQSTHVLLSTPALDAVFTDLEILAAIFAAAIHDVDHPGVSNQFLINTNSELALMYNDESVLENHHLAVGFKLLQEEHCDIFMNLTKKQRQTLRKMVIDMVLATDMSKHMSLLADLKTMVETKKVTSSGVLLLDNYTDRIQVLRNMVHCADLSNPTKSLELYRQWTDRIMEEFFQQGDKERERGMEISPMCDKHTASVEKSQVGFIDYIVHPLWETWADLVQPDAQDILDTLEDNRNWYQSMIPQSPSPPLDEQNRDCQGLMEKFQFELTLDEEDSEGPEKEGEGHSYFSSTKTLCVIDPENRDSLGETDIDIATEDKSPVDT
Chain of Pyruvate kinase (Leishmania mexicana) (Q27686 2-499 E452W): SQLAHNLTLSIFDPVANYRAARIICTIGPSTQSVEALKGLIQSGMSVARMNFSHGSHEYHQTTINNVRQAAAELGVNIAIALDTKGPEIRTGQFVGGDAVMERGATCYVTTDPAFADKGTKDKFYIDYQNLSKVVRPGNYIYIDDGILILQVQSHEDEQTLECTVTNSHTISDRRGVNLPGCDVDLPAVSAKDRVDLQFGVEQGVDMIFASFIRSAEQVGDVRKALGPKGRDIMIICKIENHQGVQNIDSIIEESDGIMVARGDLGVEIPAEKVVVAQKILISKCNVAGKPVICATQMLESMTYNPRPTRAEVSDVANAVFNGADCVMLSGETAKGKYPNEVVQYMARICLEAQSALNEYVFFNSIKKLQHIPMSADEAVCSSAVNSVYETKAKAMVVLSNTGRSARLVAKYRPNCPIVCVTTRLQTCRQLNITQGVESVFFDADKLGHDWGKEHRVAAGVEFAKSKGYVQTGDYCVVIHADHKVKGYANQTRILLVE
Chain of Cytochrome P450 2C19 (Homo sapiens) (P33261 whole entry, looked up): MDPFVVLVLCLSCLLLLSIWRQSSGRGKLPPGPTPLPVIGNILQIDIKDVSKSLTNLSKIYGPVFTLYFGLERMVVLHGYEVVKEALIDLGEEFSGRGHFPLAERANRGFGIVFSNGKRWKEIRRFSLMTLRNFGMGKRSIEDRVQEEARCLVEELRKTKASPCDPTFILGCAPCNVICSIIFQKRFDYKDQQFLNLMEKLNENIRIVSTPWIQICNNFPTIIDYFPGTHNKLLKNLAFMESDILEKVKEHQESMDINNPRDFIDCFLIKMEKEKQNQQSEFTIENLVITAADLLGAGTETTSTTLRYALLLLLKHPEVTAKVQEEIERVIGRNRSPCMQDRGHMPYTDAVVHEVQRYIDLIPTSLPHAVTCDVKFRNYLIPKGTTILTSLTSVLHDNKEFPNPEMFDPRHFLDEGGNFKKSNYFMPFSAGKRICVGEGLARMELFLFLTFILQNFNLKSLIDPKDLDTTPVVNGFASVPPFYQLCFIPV
Chain of Guanine nucleotide-binding protein G(i) subunit alpha-1 (Homo sapiens) (P63096 whole entry, looked up): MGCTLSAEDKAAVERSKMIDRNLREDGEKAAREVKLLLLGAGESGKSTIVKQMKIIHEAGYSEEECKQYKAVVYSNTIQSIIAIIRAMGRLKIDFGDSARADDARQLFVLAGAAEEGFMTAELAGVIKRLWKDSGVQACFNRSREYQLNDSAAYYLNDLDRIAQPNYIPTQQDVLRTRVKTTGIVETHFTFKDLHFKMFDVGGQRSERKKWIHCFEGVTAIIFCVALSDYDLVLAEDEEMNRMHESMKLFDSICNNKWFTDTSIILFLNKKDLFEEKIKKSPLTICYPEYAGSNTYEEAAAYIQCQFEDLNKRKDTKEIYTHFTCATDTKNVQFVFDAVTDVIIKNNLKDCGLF
Chain of Alpha-galactosidase A (Homo sapiens) (P06280 whole entry, looked up): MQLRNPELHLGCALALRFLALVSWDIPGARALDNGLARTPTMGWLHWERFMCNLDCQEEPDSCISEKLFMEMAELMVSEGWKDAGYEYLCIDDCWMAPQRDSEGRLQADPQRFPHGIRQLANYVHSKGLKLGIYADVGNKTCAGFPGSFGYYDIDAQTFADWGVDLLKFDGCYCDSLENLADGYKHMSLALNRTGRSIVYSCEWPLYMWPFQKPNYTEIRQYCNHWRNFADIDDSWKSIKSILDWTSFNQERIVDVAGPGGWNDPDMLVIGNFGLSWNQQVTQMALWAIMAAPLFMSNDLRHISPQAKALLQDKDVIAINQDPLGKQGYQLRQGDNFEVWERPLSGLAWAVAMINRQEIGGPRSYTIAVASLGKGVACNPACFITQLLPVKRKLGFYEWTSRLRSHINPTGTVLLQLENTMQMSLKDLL

COC(=O)c1cc2c(cn1)[nH]c1ccccc12
active: Potency [1] 0.631 µM | Potency [9] 15.8 µM | Potency [11] 3.98 µM
inactive: activity change, negative = inhibition [2] -0.308% | Potency [3] > 46 µM | Potency [4] > 46 µM | outcome [5] | Potency [6] | outcome [7] | Potency [8] | Potency [10] | outcome [12] | Potency [13] | Potency [14] | outcome [15] | Potency [16] | outcome [17] | outcome [18] | outcome [19] | Potency [20] | Potency [21]
